The whole screen tested about 190,000 compounds, of which about 810 (0.43%) were called active. Shown is part of a subset that was picked to be rich in actives. Unmarked numbers belong to inactive results. Cut-off read from the data, not from the text of the source: active = inhibition above about 50%; inactive = the rest.

In the experiment the target is Mannose-6-phosphate isomerase (Homo sapiens) (UniProt P34949). The experiment can be described thus: inhibitors of human PMI, primary screen, biochemical, fluorescence intensity, coupled assay (AID 1209).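 Note: plate controls were DMSO vehicle for no effect and wells lacking substrate for full effect.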 The note with it: purified PMI enzyme, at 20 µM, stronger effect = higher value.
Sequence of Mannose-6-phosphate isomerase (Homo sapiens) (P34949 whole entry, looked up): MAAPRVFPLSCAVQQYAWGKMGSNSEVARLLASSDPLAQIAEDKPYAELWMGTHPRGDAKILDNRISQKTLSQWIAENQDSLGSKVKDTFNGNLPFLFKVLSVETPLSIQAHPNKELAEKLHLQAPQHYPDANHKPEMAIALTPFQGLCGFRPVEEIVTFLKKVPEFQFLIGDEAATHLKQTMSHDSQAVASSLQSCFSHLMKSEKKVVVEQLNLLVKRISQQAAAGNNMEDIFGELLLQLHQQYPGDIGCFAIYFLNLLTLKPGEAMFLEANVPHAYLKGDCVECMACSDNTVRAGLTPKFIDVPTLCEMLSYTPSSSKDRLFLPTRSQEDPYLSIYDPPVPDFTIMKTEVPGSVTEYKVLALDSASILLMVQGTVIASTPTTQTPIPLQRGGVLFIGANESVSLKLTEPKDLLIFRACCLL
On to `COC(=O)c1ccc(NC(=S)NCCCN2CCCC2=O)cc1`, for which the inhibition was -0.7%.
`Cc1ccc(N2C(=O)[C@@H]3[C@H](C2=O)C2c4ccccc4C=CN2[C@@H]3C(=O)c2ccco2)c(C)c1` (stereo partly drawn): the inhibition was -31.4%.
On to `CCOc1ccccc1C(=O)Nc1cc(Cl)ccc1O`, for which the inhibition was 14.5%.
In the case of `CC1CCCC2(C1)NC(=S)c1c(sc3c1CCCC3)N2` (stereo not drawn) it was 74.4% (active); in that of `Cc1cc(C)c2[nH]c(=O)c(CN(CC3CCCO3)C(=S)Nc3ccccc3)cc2c1` (stereo not drawn), 28.3%; in that of `Nc1ccccc1Oc1c(F)c(F)c(Oc2ccccc2N)c(F)c1F`, 18.8%.
With `COc1ccccc1NS(=O)(=O)c1cc(NC(=O)C(C)C)ccc1N1CCCCC1` the figure was 41.2%.
With `Cc1ccc2cc(C=O)c(Cl)nc2c1`, the inhibition was 37.4%.
With `c1ccc2c3c([nH]c2c1)-c1[nH]ncc1CC3`, the inhibition was 49%.
Consider `CCN1CCc2c(C#N)c(NCc3ccccc3)nc(NCCO)c2C1`, for which the inhibition is 52.6% (active).
Take `COc1cc(C(=O)NCc2ccccc2)cc(Br)c1OC`: the inhibition was 1.2%.
In the case of `CN(C)S(=O)(=O)c1cccc(-c2cn3ccccc3n2)c1` it was -3.5%; in that of `C(=C\c1ccccc1)/C=N/Nc1nc(N2CCOCC2)nc(N2CCOCC2)n1`, -1.4%; in that of `O=C(c1ccc(OCC2CCCO2)cc1)N1CCc2ccccc2C1` (stereo not drawn), 2.4%.
Take `COC1OC(COC(=O)CNC(=O)OC(C)(C)C)C(O)C(O)C1O` (stereo not drawn): the inhibition was -0.1%.
With `CC(C)c1nc(SCC(=O)c2ccccc2)c2c(=O)n(C)c(=O)n(C)c2n1`, the inhibition is 5.8%.
With `Cc1noc(C(=O)Nc2c(C)n(C)n(-c3ccccc3)c2=O)c1Cl`, the inhibition is -5.9%.
As for `Cc1cc(F)ccc1S(=O)(=O)N1CCCOC1CNC(=O)C(=O)NCc1ccco1` (stereo not drawn), the inhibition is -3.1%.
In the case of `COc1ccc(N2C(=O)/C(=C/N(C)C)NC2=S)cc1` it was 6.1%; in that of `CCOC(=O)c1sc(/N=C/c2c(O)ccc3ccccc23)cc1C`, 58.3% (active).
On to `COc1ccc(S(=O)(=O)N2CCN(Cc3ccc(Cl)cc3)CC2)cc1`, for which the inhibition was 14.7%.
In the case of `C=CCNc1nc(N2CCOCC2)c(C#N)c2c1CN(C)CC2`, the inhibition is 9.5%.
As for `CS(=O)(=O)N1N=C(c2ccc(Br)cc2)CC1c1cccs1` (stereo not drawn), the inhibition was 12.1%.
As to `O=C(NCC1CC1)c1ccc(Nc2nc3ccc(Br)cc3[nH]2)cc1`, the inhibition is 84% (active).
In the case of `O=C(NCCN1C(=O)S/C(=C\c2ccccc2)C1=O)C1CCN(S(=O)(=O)c2cccs2)CC1` it was 8.1%; in that of `O=[N+]([O-])c1cccc(N=Cc2sc3ccccc3c2O)c1`, 13.3%; in that of `Cc1ccc(-c2cc(-c3ccccc3)nc(Cl)n2)cc1`, 16.6%.
In the case of `CC1(C)C(=O)OC(c2cccn2-c2ccc([N+](=O)[O-])cc2)C2(CCCCC2)C1=O` (stereo not drawn), the inhibition is 6.1%.
Take `CC1CCc2c(sc(NC(=O)CCCn3cnc([N+](=O)[O-])n3)c2C(N)=O)C1` (stereo not drawn): the inhibition was 1.2%.
Consider `O=C(CCS(=O)(=O)c1ccccc1)N1CCOCC1`, for which the inhibition was -8.2%.
`CC(=O)NC(CCS(C)(=O)=O)C(=O)Nc1ccccc1` (stereo not drawn): the inhibition is 7.8%.
In the case of `Cc1ccc(-c2nnc(SCC(=O)NC3CCS(=O)(=O)C3)nc2-c2ccc(C)cc2)cc1` (stereo not drawn) it was 3.8%.
Turning to `CCC(=O)Nc1ccc2ccccc2c1`, the inhibition is 12%.
In the case of `COc1ccc(S(=O)(=O)NN=C2CCCCC2)cc1` it was -30.4%; in that of `O=C(c1cccnc1)N1N=C(C2CCCCC2)CC1(O)C(F)(F)F` (stereo not drawn), -7.1%.
As for `COC(=O)Cc1cn(-c2ncc(C(F)(F)F)cc2Cl)c2ccccc12`, the inhibition is 1.6%.
With `Cc1sc(NC(=O)c2ccccc2)c(C(=O)NCCN(C)C)c1C` the figure was -8.6%; with `COC(=O)c1nc(-c2ccccc2)oc1N1CCOCC1`, -4.7%.
With `O=C(CSc1ncccn1)N1CCN(C(c2ccccc2)c2ccccc2)CC1`, the inhibition was 20.8%.
In the case of `COc1ccc(-c2cc(=O)c3cc(OC)ccc3o2)cc1`, the inhibition is -5%.
For `Cc1cccc(C(=O)CC(=O)c2cc(Cl)ccc2O)c1`, the inhibition was 5.2%.
In the case of `O=C1CCN2C=Nc3cccc4ccc1c2c34`, the inhibition is 84.5% (active).
As for `NC(=O)[C@@H]1CCNc2c(I)cc([N+](=O)[O-])cc2C(=O)N[C@@H](CO)C(=O)N[C@@H](Cc2ccc(O)cc2)C(=O)N1`, the inhibition was -42.9%.
With `O=C(N/N=C/c1ccc(N2CCOCC2)o1)c1cccc(C(F)(F)F)c1`, the inhibition is -5.7%.
For `FC(F)(F)c1ccc2c(c1)n(Cc1ccccc1)c1[n+]2CCCCC1`, the inhibition was 63.9% (active).
Turning to `O=C(/C=C/c1ccco1)N1CCN(S(=O)(=O)/C=C/c2ccccc2)CC1`, the inhibition is -3.5%.
`OCC[n+]1ccc(/C=C/c2c[nH]c3ccccc23)cc1`: the inhibition is 2.7%.
As to `CC(C)CC(C(=O)NC1CCCCC1)N(Cc1cccs1)C(=O)c1snc(C(N)=O)c1N` (stereo not drawn), the inhibition was 101% (active).
With `CCN(CC)c1ccc(C=Nc2ccccc2C)c(O)c1`, the inhibition is 27.1%.
In the case of `NS(=O)(=O)c1ccc(CNC(=S)Nc2ccc(F)c(Cl)c2)cc1` it was 17.2%; in that of `COc1cc(/C=C2\SC(c3ccc(C)cc3)=NC2=O)ccc1O`, 14.1%; in that of `Clc1ccc(N=c2ssnc2Cl)cc1`, 78.7% (active).
On to `CCOC(=O)C1CCN(C(=O)COc2ccc(Cl)cc2)CC1`, for which the inhibition is 0.2%.
In the case of `COc1cccc(/C=N/NC(=O)c2ccccc2)c1OS(=O)(=O)c1ccccc1`, the inhibition was 2.4%.
With `Cc1cc(NC(=O)CSc2nnc(NC(=O)C3CC(=O)N(c4ccccc4)C3)s2)no1` (stereo not drawn) the figure was -9.8%; with `O=C(NNC(=O)C(c1ccccc1)c1ccccc1)c1ccccn1`, 10.3%; with `Cc1nn(-c2ccccc2)c(Cl)c1C(=O)Nc1ccc(N2CCOCC2)cc1`, -17.1%.
In the case of `N#CC1=C2SCN(Cc3ccco3)CN2C(=O)CC1c1c(F)cccc1Cl` (stereo not drawn), the inhibition was -3.1%.
On to `Cc1nnc(N/N=C/c2ccc(-c3ccccc3F)o2)n1N`, for which the inhibition was -38.4%.
Consider `O=c1[nH]c(-c2ccncc2)nc2ccccc12`, for which the inhibition is 71.3% (active).
Consider `Cc1nc2ccc(NC(=O)N(C(C)C)C(C)C)cc2s1`, for which the inhibition is 3%.
As for `Cc1c(Nc2cc(N3CCCCCC3)c3nonc3c2[N+](=O)[O-])c(=O)n(-c2ccccc2)n1C`, the inhibition was 55% (active).
With `COc1cc(/C=c2\sc3nc(=O)c(-c4ccccc4)nn3c2=O)ccc1OCCC(C)C`, the inhibition was -1.8%.
`Cc1ccc(S(=O)(=O)NC(N)=NCCc2ccc(Cl)cc2)cc1C`: the inhibition was 15.4%.
Turning to `CCC(C)(C)NC(=O)C(c1ccco1)N(C(=O)c1csnn1)c1cccc(F)c1` (stereo not drawn), the inhibition was -1.3%.
For the molecule `O=C(NC(NC(=O)c1ccccc1)C(=O)c1ccccc1)c1ccccc1`, the inhibition is 109% (active).
With `N#CCc1c(C#N)c(N)nc(N2CCCC(O)C2)c1C#N` (stereo not drawn) the figure was 10%; with `S=C(Nc1ccc(Cl)cc1)Nc1cccc2cnccc12`, 26.4%; with `CCCNCC(O)Cn1c2ccccc2n2c(=O)cc(C)c(C#N)c12` (stereo not drawn), -6%.
Regarding `COC(=O)c1c(C(=O)OC)c2cc(C(=O)c3ccccc3)ccn2c1Cl`, the inhibition was -15.3%.
In the case of `O=C(NC(Cc1c[nH]c2ccccc12)C(=O)N/N=C/c1ccc(Cl)cc1)c1cccs1` (stereo not drawn) it was 18.1%.
Turning to `CCOC(=O)c1c(-c2cccs2)csc1N`, the inhibition is 51% (active).
Regarding `COC(=O)C1=C(C)N(Cc2ccco2)C(=O)/C1=C\c1ccc([N+](=O)[O-])cc1`, the inhibition was -16.2%.
For `CC1CCCN(CCOc2ccc(Br)cc2)C1` (stereo not drawn), the inhibition is -8.8%.
As to `Cc1cc(C)nc(/N=c2/ssnc2Cl)c1`, the inhibition was 60.1% (active).
With `CCOC(=O)Cc1csc(-n2sc3ccccc3c2=O)n1`, the inhibition is 98.9% (active).
Turning to `Cc1noc(C)c1C(=O)OCC(=O)NC1CC1`, the inhibition was 1.3%.
In the case of `O=C(CN1C(=O)C2C3C=CC(C3)C2C1=O)Nc1ccc(F)cc1` (stereo not drawn) it was 0.9%; in that of `Nc1nc2c(s1)COc1ccccc1-2`, 12.7%.
In the case of `CCOc1ccc(NC(=O)CSc2nnc(-c3ccccn3)n2C)cc1` it was 2.1%; in that of `CN(C)C(=O)N1CCC(C(=O)NCc2ccccc2Cl)CC1`, 3.2%.
In the case of `CCCCn1c(Cc2ccccc2)nnc1SCC(=O)Nc1cc(C)on1`, the inhibition was 50.8% (active).
In the case of `COc1ccc(NC(=O)c2ccc3c(c2)NC(=O)CS3)cc1S(=O)(=O)Nc1ccc(Br)cc1`, the inhibition is 54.5% (active).
With `Cc1ccc(C(=O)N/N=C\c2ccccc2[N+](=O)[O-])cn1` the figure was -13.1%; with `CCC(NC(C)C)C(O)c1ccc(O)c(O)c1` (stereo not drawn), 57.9% (active); with `FC(F)Oc1ccc(NC(=S)Nn2cnnc2)cc1`, 55.2% (active).
In the case of `Cc1ccc(-n2nc3cc(C)c(N)cc3n2)cc1` it was 75.3% (active); in that of `CC[C@H](C)[C@@H](NC(=O)O[C@@H]1C(=O)c2cc(OC)ccc2O[C@H]1c1ccc(OC)c(Br)c1)C(=O)OC`, 11%.
Take `FC(F)Oc1ccc(NC(=S)NN2CCOCC2)cc1`: the inhibition is -3.1%.
Regarding `N#Cc1ccc(NC(=S)NC(=O)CCc2ccc(S(=O)(=O)N3CCOCC3)cc2)cc1`, the inhibition was 8.9%.
Take `CCOc1cc2c(C#N)c(N3CCCCC3)nc(N)c2c(N)n1`: the inhibition is 62.4% (active).
For the molecule `Cc1ccc(C2=NN(C(=S)Nc3ccccc3)C(c3ccco3)C2)cc1` (stereo not drawn), the inhibition is 8.2%.
Consider `CCN=c1scc(C)n1/N=C/c1ccsc1`, for which the inhibition is -6.7%.
With `COc1ccc(Br)cc1C1CC(=O)N2CN(C)CSC2=C1C#N` (stereo not drawn) the figure was 27.6%.
On to `N#CC(c1cccc(Cl)c1)c1ncc(C(F)(F)F)cc1Cl` (stereo not drawn), for which the inhibition was 9.9%.
With `O=[N+]([O-])C1=CC=C2C(=NC3(CCCCC3)N2O)C1=NCCc1ccccc1` the figure was 62.9% (active); with `O=C1CCCN2N=C(SCC(=O)Nc3nccs3)SC2=N1`, -3.6%.
As to `CC(NC(=O)c1sc2ccccc2c1Cl)C1CCCO1` (stereo not drawn), the inhibition is 6.7%.
In the case of `c1ccc(Nc2cccc(Nc3ccccc3)c2)cc1` it was 21%; in that of `COc1ccc(N2CCN(S(=O)(=O)c3cccc(C(F)(F)F)c3)CC2)cc1`, -0.4%.
In the case of `C=CCN(CC=C)C(=O)Nc1ccc2nc(C)sc2c1` it was 8.1%; in that of `CCOC(=O)c1sc(/N=C/c2ccc(O)cc2O)cc1C`, 28.9%.
For `CCC(=O)Nc1cccc(-n2nnnc2SCC(=O)N2CCCCC2)c1`, the inhibition was -4.2%.

Values taken from PubChem BioAssay AID1209 (Sanford-Burnham Center for Chemical Genomics, 2008).
